# According to publication PMC7862700, “An all-to-all approach to the identification of sequence-specific readers for epigenetic DNA modifications on cytosine”:
# What was measured:
# Experiment in all cases: DAPPL (digital affinity profiling via proximity ligation, sequencing); 10 mM Tris-HCl pH 7.5, 50 mM NaCl, 1 mM DTT, 4% glycerol, room temperature, 30 min; GST-TFs on glutathione beads, 16-mer random dsDNA library, 0.1% formaldehyde crosslink after washing; high values mean tight binding
# FLI1 = target: T1, FLI1 (Homo sapiens, UniProt Q01543 1-452); details: protein: recombinant; tags: N-terminal GST; dsDNA, one strand shown
# T1 sequence: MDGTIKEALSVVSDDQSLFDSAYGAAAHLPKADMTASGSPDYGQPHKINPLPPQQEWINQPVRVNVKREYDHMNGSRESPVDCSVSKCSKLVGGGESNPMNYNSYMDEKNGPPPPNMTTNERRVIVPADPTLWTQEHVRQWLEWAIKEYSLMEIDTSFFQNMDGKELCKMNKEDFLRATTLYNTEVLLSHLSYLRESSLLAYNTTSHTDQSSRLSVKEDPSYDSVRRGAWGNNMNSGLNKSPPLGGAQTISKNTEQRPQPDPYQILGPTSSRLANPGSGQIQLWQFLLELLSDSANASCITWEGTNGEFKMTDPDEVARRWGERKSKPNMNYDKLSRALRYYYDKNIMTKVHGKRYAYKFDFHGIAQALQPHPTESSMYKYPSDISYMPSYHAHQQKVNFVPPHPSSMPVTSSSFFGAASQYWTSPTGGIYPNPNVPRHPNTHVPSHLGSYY
# In short: (§1)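 After expression in yeast as GST fusions, human transcription factors were bound to glutathione beads, DNA-barcoded and mixed with a tag-only sample. The pools were incubated with 200 nmole of a 16-mer random double-stranded DNA library in Tris/NaCl/DTT/glycerol buffer (30 min, room temperature), washed and crosslinked with 0.1% formaldehyde. Proximity ligation with BsaI/T4 ligase ran for 1 h at 37 °C, before PCR amplification and sequencing on an Illumina NextSeq500. Binding signal is a hexamer's read frequency for a factor divided by its frequency for the tag-only sample.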
# ELK1 = target: T2, ELK1 (Homo sapiens, UniProt P19419 1-428); details: protein: recombinant; tags: N-terminal GST; dsDNA, one strand shown
# T2 sequence: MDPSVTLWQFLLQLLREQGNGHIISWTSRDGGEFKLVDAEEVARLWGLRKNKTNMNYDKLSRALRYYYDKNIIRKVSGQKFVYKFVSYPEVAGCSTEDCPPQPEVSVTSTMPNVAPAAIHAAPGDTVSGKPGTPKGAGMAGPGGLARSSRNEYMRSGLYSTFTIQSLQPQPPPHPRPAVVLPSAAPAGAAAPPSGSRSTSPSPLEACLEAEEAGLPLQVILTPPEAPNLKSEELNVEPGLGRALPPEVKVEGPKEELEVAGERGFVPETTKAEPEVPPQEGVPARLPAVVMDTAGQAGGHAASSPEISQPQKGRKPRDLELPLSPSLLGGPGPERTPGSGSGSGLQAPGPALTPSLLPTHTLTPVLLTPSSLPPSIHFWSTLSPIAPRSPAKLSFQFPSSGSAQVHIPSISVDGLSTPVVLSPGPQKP
# In short: as §1
# GABPA = target: T3, GABPA (Homo sapiens, UniProt Q06546 1-454); details: protein: recombinant; tags: N-terminal GST; dsDNA, one strand shown
# T3 sequence: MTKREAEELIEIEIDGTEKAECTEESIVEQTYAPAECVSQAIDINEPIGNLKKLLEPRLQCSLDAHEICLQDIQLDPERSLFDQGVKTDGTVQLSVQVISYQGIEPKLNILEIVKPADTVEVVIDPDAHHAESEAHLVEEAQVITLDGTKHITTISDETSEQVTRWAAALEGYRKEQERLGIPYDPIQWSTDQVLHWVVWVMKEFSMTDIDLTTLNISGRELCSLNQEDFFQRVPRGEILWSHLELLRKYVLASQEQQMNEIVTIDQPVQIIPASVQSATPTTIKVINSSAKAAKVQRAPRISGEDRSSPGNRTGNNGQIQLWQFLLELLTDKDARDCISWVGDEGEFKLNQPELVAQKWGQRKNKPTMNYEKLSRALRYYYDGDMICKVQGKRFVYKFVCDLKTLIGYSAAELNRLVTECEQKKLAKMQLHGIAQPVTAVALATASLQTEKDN
# In short: as §1
# ERG = target: T4, ERG (Homo sapiens, UniProt P11308 1-479); details: protein: recombinant; tags: N-terminal GST; dsDNA, one strand shown
# T4 sequence: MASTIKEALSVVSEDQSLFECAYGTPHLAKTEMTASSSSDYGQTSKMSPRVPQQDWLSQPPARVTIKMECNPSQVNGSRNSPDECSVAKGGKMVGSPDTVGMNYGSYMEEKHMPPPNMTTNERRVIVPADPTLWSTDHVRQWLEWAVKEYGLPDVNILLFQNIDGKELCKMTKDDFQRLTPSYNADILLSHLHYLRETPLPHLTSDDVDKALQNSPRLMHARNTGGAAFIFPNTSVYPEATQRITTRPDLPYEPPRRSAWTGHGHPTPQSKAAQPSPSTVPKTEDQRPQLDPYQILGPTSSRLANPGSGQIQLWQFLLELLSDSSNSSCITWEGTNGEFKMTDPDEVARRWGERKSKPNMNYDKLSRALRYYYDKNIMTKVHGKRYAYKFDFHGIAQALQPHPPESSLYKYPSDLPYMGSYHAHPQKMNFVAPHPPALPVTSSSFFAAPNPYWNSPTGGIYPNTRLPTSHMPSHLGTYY
# In short: as §1
# ELF1 = ELF1 (Homo sapiens, UniProt P32519 1-619); details: protein: recombinant; tags: N-terminal GST; dsDNA, one strand shown
# In short: as §1
# EHF = target: T5, EHF (Homo sapiens, UniProt Q9NZC4 1-300); details: protein: recombinant; tags: N-terminal GST; dsDNA, one strand shown
# T5 sequence: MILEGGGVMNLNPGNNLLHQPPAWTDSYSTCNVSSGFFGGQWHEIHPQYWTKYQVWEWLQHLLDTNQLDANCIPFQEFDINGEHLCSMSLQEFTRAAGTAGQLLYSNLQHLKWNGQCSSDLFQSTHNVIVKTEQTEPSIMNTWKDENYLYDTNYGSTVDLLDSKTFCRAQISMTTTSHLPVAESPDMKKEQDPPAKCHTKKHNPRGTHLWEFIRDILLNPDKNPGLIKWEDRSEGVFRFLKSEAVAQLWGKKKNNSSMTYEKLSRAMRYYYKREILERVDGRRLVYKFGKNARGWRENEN
# In short: as §1
# SPI1 = SPI1 (Homo sapiens, UniProt P17947 1-270); details: protein: recombinant; tags: N-terminal GST; dsDNA, one strand shown
# In short: as §1
# SPIB = SPIB (Homo sapiens, UniProt Q01892 1-262); details: protein: recombinant; tags: N-terminal GST; dsDNA, one strand shown
# In short: as §1
# ELK3 = target: T6, ELK3 (Homo sapiens, UniProt P41970 1-407); details: protein: recombinant; tags: N-terminal GST; dsDNA, one strand shown
# T6 sequence: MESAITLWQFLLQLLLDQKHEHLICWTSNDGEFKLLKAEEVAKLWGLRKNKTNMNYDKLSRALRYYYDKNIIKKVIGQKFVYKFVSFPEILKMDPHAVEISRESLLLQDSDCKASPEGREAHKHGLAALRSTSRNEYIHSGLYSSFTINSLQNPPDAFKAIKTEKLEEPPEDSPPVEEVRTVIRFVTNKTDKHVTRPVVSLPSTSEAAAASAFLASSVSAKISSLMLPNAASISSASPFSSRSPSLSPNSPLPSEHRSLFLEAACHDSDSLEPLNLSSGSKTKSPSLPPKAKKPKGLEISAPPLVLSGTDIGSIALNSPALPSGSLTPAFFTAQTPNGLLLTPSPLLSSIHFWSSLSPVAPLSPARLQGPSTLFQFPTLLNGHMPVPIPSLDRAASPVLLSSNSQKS
# In short: as §1
# FEV = target: T7, FEV (Homo sapiens, UniProt Q99581 1-238); details: protein: recombinant; tags: N-terminal GST; dsDNA, one strand shown
# T7 sequence: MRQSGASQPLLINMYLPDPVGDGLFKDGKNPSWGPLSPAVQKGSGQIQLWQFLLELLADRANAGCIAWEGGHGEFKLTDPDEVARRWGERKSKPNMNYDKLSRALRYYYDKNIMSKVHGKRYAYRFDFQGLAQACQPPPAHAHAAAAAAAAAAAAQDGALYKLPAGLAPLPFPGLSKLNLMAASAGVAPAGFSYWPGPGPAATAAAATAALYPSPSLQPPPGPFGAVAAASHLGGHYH
# In short: as §1
# ETV5 = ETV5 (Homo sapiens, UniProt P41161 1-510); details: protein: recombinant; tags: N-terminal GST; dsDNA, one strand shown
# In short: as §1
# HSF1 = HSF1 (Homo sapiens, UniProt Q00613 1-529); details: protein: recombinant; tags: N-terminal GST; chain copies: 3; dsDNA, one strand shown
# In short: as §1
# SPIC = target: T8, SPIC (Homo sapiens, UniProt Q8N5J4 1-248); details: protein: recombinant; tags: N-terminal GST; dsDNA, one strand shown
# T8 sequence: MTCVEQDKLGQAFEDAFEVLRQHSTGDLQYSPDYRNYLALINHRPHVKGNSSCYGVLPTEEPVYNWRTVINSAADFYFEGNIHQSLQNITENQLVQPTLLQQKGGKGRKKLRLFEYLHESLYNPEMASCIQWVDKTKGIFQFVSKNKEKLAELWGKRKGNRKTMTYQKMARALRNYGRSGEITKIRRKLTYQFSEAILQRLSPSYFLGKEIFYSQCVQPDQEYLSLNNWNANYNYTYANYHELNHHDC
# In short: as §1
# ELF4 = ELF4 (Homo sapiens, UniProt Q99607 1-663); details: protein: recombinant; tags: N-terminal GST; dsDNA, one strand shown
# In short: as §1
# ELK4 = target: T9, ELK4 (Homo sapiens, UniProt P28324-2 1-405); details: protein: recombinant; tags: N-terminal GST; dsDNA, one strand shown
# T9 sequence: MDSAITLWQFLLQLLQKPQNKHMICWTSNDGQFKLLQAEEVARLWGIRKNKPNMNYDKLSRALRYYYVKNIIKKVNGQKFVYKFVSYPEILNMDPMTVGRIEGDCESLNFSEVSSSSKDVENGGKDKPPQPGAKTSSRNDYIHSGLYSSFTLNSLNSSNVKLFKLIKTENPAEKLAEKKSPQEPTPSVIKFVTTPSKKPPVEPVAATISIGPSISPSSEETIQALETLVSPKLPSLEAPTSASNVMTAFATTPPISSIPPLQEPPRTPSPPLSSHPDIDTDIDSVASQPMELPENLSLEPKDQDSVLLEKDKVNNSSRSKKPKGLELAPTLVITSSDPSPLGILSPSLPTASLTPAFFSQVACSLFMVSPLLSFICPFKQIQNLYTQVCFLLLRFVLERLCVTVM
# In short: as §1
# ETV2 = target: T10, ETV2 (Homo sapiens, UniProt O00321 1-342); details: protein: recombinant; tags: N-terminal GST; dsDNA, one strand shown
# T10 sequence: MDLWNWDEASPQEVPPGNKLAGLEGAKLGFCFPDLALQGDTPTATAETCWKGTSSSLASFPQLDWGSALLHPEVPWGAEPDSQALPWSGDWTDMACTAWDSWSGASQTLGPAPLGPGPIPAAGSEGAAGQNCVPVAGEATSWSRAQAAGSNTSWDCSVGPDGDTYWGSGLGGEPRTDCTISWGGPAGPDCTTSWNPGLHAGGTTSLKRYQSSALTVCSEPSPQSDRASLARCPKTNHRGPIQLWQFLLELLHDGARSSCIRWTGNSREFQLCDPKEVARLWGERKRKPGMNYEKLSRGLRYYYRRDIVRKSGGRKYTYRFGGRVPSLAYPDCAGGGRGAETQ
# In short: as §1
# ELF3 = target: T11, ELF3 (Homo sapiens, UniProt P78545 1-371); details: protein: recombinant; tags: N-terminal GST; dsDNA, one strand shown
# T11 sequence: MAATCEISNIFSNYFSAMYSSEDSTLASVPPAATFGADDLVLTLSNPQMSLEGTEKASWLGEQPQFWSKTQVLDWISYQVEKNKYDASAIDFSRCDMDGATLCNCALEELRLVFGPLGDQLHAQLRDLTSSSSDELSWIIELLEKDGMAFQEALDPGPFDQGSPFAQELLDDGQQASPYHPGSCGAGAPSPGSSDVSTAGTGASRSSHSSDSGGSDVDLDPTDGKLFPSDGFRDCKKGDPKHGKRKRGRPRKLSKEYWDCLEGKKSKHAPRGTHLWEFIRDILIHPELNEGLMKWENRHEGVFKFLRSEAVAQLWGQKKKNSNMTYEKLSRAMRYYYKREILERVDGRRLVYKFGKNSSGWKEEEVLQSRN
# In short: as §1
# CRX = CRX (Homo sapiens, UniProt O43186 1-299); details: protein: recombinant; tags: N-terminal GST; dsDNA, one strand shown
# In short: as §1
# ETV1 = ETV1 (Homo sapiens, UniProt P50549 1-477); details: protein: recombinant; tags: N-terminal GST; dsDNA, one strand shown
# In short: as §1
# Chain of ELF1 (P32519 whole entry): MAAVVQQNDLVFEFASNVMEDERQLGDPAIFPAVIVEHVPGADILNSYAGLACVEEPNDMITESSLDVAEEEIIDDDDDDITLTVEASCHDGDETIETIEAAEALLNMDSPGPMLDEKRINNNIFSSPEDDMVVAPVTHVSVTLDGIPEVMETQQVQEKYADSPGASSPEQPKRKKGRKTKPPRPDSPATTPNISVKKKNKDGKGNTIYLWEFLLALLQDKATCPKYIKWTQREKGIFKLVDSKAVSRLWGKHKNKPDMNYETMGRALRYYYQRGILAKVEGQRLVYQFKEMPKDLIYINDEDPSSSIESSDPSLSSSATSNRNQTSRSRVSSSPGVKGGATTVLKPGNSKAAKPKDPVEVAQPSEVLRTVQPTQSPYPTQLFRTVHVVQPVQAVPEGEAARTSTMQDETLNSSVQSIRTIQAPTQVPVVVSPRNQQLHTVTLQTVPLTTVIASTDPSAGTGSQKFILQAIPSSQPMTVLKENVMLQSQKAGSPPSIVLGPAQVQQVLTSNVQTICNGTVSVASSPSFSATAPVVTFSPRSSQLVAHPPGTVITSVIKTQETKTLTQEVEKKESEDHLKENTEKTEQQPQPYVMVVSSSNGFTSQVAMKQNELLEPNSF
# Chain of SPIB (Q01892 whole entry): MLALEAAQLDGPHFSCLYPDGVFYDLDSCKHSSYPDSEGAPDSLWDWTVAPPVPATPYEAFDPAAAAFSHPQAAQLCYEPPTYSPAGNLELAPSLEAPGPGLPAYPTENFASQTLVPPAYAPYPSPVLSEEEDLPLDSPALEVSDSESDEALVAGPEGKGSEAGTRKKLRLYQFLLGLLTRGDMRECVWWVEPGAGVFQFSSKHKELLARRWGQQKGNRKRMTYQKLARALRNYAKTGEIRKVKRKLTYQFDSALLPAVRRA
# Chain of ETV1 (P50549 whole entry): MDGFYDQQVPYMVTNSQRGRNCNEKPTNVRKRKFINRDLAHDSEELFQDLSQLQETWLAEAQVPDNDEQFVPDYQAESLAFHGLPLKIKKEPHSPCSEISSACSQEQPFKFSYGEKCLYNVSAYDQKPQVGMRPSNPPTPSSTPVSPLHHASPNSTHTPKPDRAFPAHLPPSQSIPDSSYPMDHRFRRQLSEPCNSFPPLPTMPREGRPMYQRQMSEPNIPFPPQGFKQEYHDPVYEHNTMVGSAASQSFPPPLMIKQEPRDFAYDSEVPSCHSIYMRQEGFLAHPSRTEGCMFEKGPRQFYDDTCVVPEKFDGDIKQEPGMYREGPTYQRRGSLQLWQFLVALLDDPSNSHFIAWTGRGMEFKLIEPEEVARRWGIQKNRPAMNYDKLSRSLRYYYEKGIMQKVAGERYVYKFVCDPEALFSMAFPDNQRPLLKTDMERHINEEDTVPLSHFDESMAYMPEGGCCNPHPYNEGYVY
# Chain of ETV5 (P41161 whole entry): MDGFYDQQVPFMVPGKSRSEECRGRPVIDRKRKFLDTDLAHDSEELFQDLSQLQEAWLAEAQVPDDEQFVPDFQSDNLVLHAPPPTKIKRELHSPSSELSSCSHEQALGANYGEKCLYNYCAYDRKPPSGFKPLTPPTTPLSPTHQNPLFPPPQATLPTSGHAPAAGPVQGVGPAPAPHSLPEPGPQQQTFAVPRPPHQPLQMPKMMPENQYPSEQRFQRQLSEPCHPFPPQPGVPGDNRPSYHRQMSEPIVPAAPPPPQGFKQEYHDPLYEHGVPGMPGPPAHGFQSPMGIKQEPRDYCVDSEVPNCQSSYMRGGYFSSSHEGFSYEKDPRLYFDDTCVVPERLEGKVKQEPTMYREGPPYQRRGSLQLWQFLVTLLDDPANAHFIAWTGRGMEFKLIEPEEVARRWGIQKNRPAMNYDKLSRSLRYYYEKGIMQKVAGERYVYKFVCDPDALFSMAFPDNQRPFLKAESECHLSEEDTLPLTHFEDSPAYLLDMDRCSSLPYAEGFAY
# Chain of HSF1 (Q00613 whole entry): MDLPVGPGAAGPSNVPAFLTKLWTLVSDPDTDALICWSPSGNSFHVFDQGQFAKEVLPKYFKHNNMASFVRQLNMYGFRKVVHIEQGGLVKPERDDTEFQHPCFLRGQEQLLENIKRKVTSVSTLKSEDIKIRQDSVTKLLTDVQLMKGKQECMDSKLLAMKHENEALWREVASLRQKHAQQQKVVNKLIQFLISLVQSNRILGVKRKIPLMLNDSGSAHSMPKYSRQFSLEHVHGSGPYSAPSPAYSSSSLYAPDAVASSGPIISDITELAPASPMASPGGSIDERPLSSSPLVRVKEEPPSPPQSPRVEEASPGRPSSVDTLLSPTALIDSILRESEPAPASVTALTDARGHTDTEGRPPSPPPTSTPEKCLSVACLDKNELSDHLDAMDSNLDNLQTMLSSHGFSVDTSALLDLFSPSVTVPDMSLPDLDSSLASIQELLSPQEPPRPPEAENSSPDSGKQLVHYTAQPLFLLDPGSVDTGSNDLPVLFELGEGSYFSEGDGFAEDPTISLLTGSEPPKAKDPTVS
# Chain of ELF4 (Q99607 whole entry): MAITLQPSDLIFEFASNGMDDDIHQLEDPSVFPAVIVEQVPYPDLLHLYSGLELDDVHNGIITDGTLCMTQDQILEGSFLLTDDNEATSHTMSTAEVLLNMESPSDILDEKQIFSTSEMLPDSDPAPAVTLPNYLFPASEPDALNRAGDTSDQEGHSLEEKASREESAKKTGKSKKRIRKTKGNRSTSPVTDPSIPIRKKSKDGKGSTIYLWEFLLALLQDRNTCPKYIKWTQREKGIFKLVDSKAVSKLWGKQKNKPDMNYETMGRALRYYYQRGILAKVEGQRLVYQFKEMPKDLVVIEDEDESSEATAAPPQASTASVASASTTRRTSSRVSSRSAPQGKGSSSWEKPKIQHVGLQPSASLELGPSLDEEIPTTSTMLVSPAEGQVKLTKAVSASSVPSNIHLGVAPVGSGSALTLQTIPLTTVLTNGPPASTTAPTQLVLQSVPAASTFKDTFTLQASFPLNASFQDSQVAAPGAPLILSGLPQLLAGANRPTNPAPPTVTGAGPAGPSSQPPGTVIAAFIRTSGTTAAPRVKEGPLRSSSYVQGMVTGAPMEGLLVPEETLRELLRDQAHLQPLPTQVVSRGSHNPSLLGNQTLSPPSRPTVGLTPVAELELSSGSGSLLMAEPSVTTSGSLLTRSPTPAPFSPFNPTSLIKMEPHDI
# Chain of CRX (O43186 whole entry): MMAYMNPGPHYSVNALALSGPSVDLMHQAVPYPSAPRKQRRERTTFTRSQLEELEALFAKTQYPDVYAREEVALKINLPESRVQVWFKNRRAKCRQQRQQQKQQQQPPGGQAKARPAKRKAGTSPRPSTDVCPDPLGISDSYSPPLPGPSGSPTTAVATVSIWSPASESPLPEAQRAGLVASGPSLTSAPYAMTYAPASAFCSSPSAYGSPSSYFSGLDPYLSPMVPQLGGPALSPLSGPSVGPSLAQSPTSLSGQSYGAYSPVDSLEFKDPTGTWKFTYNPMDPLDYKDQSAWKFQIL
sequence,measurement,setting,value
AAGATA,binding signal,FLI1,"1.07 fold enrichment (6-mer frequency, TF over GST control)"
same,binding signal,ELK1,"1.15 fold enrichment (6-mer frequency, TF over GST control)"
same,binding signal,GABPA,"1.14 fold enrichment (6-mer frequency, TF over GST control)"
same,binding signal,ERG,"1.17 fold enrichment (6-mer frequency, TF over GST control)"
same,binding signal,ELF1,"1.14 fold enrichment (6-mer frequency, TF over GST control)"
same,binding signal,EHF,"1.18 fold enrichment (6-mer frequency, TF over GST control)"
same,binding signal,SPI1,"1.08 fold enrichment (6-mer frequency, TF over GST control)"
same,binding signal,SPIB,"1.12 fold enrichment (6-mer frequency, TF over GST control)"
same,binding signal,ELK3,"1.23 fold enrichment (6-mer frequency, TF over GST control)"
same,binding signal,FEV,"1.08 fold enrichment (6-mer frequency, TF over GST control)"
same,binding signal,ETV5,"1.14 fold enrichment (6-mer frequency, TF over GST control)"
same,binding signal,HSF1,"1.33 fold enrichment (6-mer frequency, TF over GST control)"
same,binding signal,SPIC,"1.06 fold enrichment (6-mer frequency, TF over GST control)"
same,binding signal,ELF4,"1.16 fold enrichment (6-mer frequency, TF over GST control)"
same,binding signal,ELK4,"1.12 fold enrichment (6-mer frequency, TF over GST control)"
same,binding signal,ETV2,"1.16 fold enrichment (6-mer frequency, TF over GST control)"
same,binding signal,ELF3,"1.03 fold enrichment (6-mer frequency, TF over GST control)"
same,binding signal,CRX,"1.53 fold enrichment (6-mer frequency, TF over GST control)"
same,binding signal,ETV1,"1.2 fold enrichment (6-mer frequency, TF over GST control)"
